PubChem BioAssay
A number with no mark means an inactive call. Active and inactive are the calls of the source. Cut-off read from the data, not from the text of the source, unless noted: active = inhibition above about 28%; inactive = the rest.

Columns and labels:
[1] = StAR promoter reporter inhibitors, counter-screen for LRH-1 inverse agonist project, cell-based, luminescence, high throughput (AID 651611); settings: StAR promoter luciferase reporter counterscreen, at 3.6 µM, active compounds read high
[2] = molecular target: Nuclear receptor subfamily 5 group A member 2 (Homo sapiens) (UniProt O00482); test: LRH-1 (NR5A2) inverse agonists, retest, confirmation, cell-based, luminescence (AID 651613; in the data active = inhibition above about 42%;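 note: HEK293T cells co-transfected with LRH-1 and StAR promoter luciferase reporter; 0% = vehicle wells and 100% = parental cells lacking receptor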); settings: cell-based LRH-1 luciferase reporter, inverse agonism; at 3.6 µM; active compounds read high
[3] = molecular target: Steroidogenic factor 1 (Homo sapiens) (UniProt Q13285); test: SF1 (NR5A1) inverse agonists, counter-screen for LRH-1 inverse agonist project, cell-based, luminescence, high throughput (AID 651614; in the data active = inhibition above about 44%;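 note: cells cotransfected with StAR promoter reporter and SF1 expression vector; 0% = vehicle on cells with receptor and 100% = vehicle on cells lacking receptor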); settings: cell-based SF1 luciferase reporter, at 3.6 µM, active compounds read high
[4] = VP16 transactivation reporter inhibitors, counter-screen for LRH-1 inverse agonist project, cell-based, luminescence, high throughput (AID 651615; in the data active = inhibition above about 33%); settings: Gal4-VP16 luciferase reporter cells, at 3.6 µM, active compounds read high

Nuclear receptor subfamily 5 group A member 2 (Homo sapiens), sequence (O00482 whole entry, looked up): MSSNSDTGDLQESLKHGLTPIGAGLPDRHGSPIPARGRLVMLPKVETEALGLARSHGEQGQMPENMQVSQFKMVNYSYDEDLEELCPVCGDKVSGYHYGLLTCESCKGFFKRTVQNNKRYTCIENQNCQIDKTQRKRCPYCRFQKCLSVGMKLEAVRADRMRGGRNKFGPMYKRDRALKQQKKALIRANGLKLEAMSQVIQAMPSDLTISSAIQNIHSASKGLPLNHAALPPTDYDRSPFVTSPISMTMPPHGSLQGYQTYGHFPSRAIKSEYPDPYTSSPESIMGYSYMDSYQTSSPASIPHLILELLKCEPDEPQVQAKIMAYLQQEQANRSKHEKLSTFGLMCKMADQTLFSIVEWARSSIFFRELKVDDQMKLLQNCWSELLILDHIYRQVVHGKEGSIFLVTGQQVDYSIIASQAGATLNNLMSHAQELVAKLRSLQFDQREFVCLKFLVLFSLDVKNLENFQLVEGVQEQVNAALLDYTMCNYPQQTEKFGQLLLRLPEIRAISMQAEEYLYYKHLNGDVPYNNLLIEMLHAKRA
Steroidogenic factor 1 (Homo sapiens), sequence (Q13285 whole entry, looked up, the tested form may be a part): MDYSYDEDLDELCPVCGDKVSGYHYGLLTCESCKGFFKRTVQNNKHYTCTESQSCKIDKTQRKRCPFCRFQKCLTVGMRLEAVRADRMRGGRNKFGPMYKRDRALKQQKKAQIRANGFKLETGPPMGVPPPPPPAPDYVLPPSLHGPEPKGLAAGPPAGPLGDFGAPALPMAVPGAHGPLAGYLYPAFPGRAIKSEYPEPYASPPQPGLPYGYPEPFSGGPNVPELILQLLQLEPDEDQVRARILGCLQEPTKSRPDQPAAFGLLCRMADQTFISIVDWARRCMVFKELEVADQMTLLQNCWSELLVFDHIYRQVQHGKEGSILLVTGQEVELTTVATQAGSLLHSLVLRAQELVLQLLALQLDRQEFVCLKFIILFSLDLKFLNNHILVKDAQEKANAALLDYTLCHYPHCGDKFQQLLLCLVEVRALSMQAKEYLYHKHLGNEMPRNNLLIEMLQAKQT

Row | SMILES | inhibition [1] | inhibition [2] | inhibition [3] | inhibition [4]
1 | O=[N+]([O-])c1cnccc1Nc1ccccc1 | 7.45% | 62% (active) | 58.9% (active) | 1.98%
2 | O=C(C[n+]1ccc(Cc2ccccc2)cc1)Nc1ccc([N+](=O)[O-])cc1Cl | 5.98% | 54.7% (active) | 45.6% (active) | 5.52%
3 | Cn1cnnc1SCC(=O)Nc1ccc(N2CCOCC2)cc1 | 7.69% | 59.5% (active) | 34.5% | -9.61%
4 | O=C(Nc1ccc(Oc2ccccc2)cc1)c1csc([C@H]2C[C@H](O)[C@@H](CO)O2)n1 | 27.6% | 56.6% (active) | 61.1% (active) | 54.4% (active)
5 | N#Cc1c2ccc([N+](=O)[O-])cc2[n+]([O-])n1-c1ccccc1 | 58.2% (active) | 81.5% (active) | 75.4% (active) | -21.2%
6 | O=C(CCl)NCCN1C(=O)S/C(=C\c2cccnc2)C1=O | 10.2% | 55.9% (active) | 57.4% (active) | -3.37%
7 | O=C(Nc1ccc(N2CCN(Cc3ccccc3F)CC2)cc1)c1ccc([N+](=O)[O-])o1 | 28.7% (active) | 70.6% (active) | 73.9% (active) | 32.6% (active)
8 | COc1ccc(S(=O)(=O)N2CCOCC2)cc1N=Nc1sc(N)nc1-c1ccccc1 | 36.4% (active) | 60.7% (active) | 66.3% (active) | -3.07%
9 | COc1ccccc1NC(=O)CN1CCN(CC(=O)Nc2ccc(S(N)(=O)=O)cc2)CC1 | 19.1% | 49.8% (active) | 47.7% (active) | -15.6%
